In all, about 320,000 compounds went through this assay and about 620 (0.19%) were called active. About 6% were inconclusive and are not listed. Only a selection was taken, and actives are over-represented in it overall. Unmarked numbers belong to inactive results. Cut-off read from the data, not from the text of the source: active = activation above about 80%; inconclusive = between about 30% and that limit; inactive = weaker than that.

Chain of Transient receptor potential cation channel subfamily V member 1 (Homo sapiens) (Q8NER1 whole entry, looked up): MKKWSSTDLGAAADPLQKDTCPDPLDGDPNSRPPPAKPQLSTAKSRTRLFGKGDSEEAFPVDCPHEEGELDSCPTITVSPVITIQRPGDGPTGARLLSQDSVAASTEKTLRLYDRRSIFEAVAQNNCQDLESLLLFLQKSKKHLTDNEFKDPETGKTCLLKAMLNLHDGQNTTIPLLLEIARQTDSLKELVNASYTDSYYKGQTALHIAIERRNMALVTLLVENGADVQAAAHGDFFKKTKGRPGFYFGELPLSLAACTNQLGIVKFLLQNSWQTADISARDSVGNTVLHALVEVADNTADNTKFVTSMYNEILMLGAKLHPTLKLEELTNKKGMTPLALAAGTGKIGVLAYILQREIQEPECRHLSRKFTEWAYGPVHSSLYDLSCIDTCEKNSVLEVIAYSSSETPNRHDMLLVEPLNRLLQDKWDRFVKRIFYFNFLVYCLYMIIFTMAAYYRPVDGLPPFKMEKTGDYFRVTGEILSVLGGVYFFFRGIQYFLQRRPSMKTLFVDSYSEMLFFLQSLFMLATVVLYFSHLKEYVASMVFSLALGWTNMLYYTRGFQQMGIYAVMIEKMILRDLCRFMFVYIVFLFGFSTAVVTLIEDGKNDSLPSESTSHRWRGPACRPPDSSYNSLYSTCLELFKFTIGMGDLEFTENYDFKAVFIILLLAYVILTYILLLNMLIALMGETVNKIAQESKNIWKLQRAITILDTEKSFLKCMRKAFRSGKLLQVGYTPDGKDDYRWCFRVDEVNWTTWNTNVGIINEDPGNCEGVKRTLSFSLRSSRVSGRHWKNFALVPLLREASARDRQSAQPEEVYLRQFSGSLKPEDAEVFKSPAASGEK

In the assay the target is Transient receptor potential cation channel subfamily V member 1 (Homo sapiens) (UniProt Q8NER1). Put plainly: HTS Assay for Compounds that Act as Agonists of the Vanilloid Receptor 1. Note: 0% is about no effect. To be noted: TRPV1-expressing cells, Fluo-8 calcium influx, agonist mode; at 8.33 µM; active compounds read high. An outline of the steps:
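TRPV1-expressing cells were cultured overnight at 35.5C and loaded with Fluo-8 calcium dye for 40 to 90 min at room temperature. After a 10 s baseline, compound was added and calcium influx was read kinetically for 3 min (ex 480/em 520 nm).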
In the case of `O=C1NCCn2nc3ccccc3c21`, the activation was -1.33%. To `CCOc1cc(NC(=O)Nc2ccccc2)c(OCC)cc1NC(=O)CC` belongs 3.84%; to `Cc1ccc(NC(=O)c2cc3ccccc3o2)cc1`, 102% (active). Next, `COc1ccc(S(=O)(=O)N2CCOCC2)cc1NC(=O)Cc1coc2cc(C)ccc12`: -0.0282%. Take `CCOc1ccc(NC(=O)COC(=O)C2CCC(=O)N2)c([N+](=O)[O-])c1` (stereo unspecified): the activation is 2.66%. For `O=C(Nc1cc(-c2ccccc2)nn1-c1ccccc1F)c1ccc([N+](=O)[O-])cc1`, the activation is -1.91%. To `Cc1ccsc1/C=C1\SC(N2CCOCC2)=NC1=O` belongs 16.7%. In the case of `Cc1sc2ncnc(N3CCC(C(=O)Nc4ccc(F)cc4Cl)CC3)c2c1C`, the activation was 1.84%. In the case of `O=C(c1cc2cc(Br)cc(Br)c2oc1=O)N1CCOCC1`, the activation was 87.7% (active). Next, `CCc1nc(C)ccc1OCC(=O)N(CC)CC`: 2.63%. Next, `COc1ccc(S(=O)(=O)N2CCOCC2)cc1NC(=O)CSc1cc(C)ccc1C`: 18.3%; `CCN(CC)c1ccc(NC(=O)c2ccc(Cl)nc2)cc1`: 82% (active); `CCCCc1ccc(NS(=O)(=O)c2cccc(C(=O)N3CCCN(C)CC3)c2)cc1`: -2.57%. To `CC(C(=O)Nc1ccc(S(=O)(=O)N2CCCC2)cc1)N(C)Cc1ccc(F)cc1` (stereo unspecified) belongs 17.2%.

Take `CC(C)(C)C(=O)OCc1nc(-c2ccc(O)c(O)c2)cs1`: the activation was 91.2% (active). To `CCN(c1ccccc1)S(=O)(=O)c1cccc(C(=O)NCc2ccccc2CN2CCOCC2)c1` belongs 10.7%; to `Cc1ccc(CN2CC(C(=O)N3CCN(S(=O)(=O)c4ccccc4)CC3)CC2=O)cc1` (stereo unspecified), 0.927%. As to `Cc1onc(C(=O)NN)c1-c1csc(COc2ccccc2)n1`, the activation is 2.64%. `O=C(CSc1ncnc2sccc12)N1CCN(C(=O)c2cccs2)CC1`: the activation is 0.688%.

`CCN(CC(=O)Nc1ccccc1C(F)(F)F)C(=O)C1CCN(C(=O)Nc2ccccc2)CC1`: the activation was 1.3%. Next, `COc1ccc(-c2csc(Cc3nc(O)cs3)n2)cc1`: 4.2%; `O=C(NC1CCCC1)c1cc(-c2ccccc2)on1`: 22.2%; `O=C(O)c1ccc(N/N=C/c2cn(-c3ccccc3)nc2-c2cccs2)cc1`: -2.97%. To `Cc1nc(SCC(=O)NC2CCCCC2C)c(C#N)c(C)c1C` (stereo unspecified) belongs 11%; to `CC(C)(C)c1ccc(C(=O)NCCC(=O)NCc2ccco2)cc1`, 25%. Next, `Cc1cccc(Nc2nnc(SCC(=O)c3c(N)n(C4CC4)c(=O)[nH]c3=O)s2)c1C`: -1.01%.

For the origin of these results see PubChem BioAssay AID540275 (National Center for Advancing Translational Sciences (NCATS), 2011).
